# Measurements: PubChem BioAssay (NCI)
# This is part of a sample that, as a whole, favours compounds with a hit. Of some 79,000 tested, about 15% had one in any assay. Values without a mark were called inactive. Calls of active or inactive are those of the source. No stated cut-off is given here; in the data, active means growth inhibition above about 70%; inactive means the rest.
# Assay: NCI Yeast Anticancer Drug Screen. Data for the mlh1 strain (AID 171);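 further: 0% = growth of vehicle-treated control cultures of the same strain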
# Conditions: S. cerevisiae mlh1 strain growth inhibition, active compounds read high
# Experimental: Growth inhibition of yeast strains with defined genetic alterations is measured as a screen for potential anti-cancer activity. Selected strains with alterations in DNA damage repair or cell cycle control were exposed to compounds and growth inhibition was measured relative to vehicle treated controls. The strain used in this assay is mlh1
Structure (SMILES),growth inhibition (at 1.2 µM),growth inhibition (at 3.7 µM),growth inhibition (at 11.0 µM),growth inhibition (at 33.0 µM),growth inhibition (at 100.0 µM)
CC(=O)CC(=O)/C=C/c1cccs1,-21%,-24%,-1%,16%,88% (active)
COc1cc(CNc2ccc(C(C)C)cc2)cc(OC)c1OC,-2%,-21%,-15%,-20%,76% (active)
COC(=O)c1ccc2c(c1)Cc1ccccc1-2,-3%,9%,2%,-11%,8%
Clc1cc(-c2ccccc2)nc2ccccc12,20%,27%,24%,61%,95% (active)
CCC(NC(C)c1ccccc1)C(=O)c1ccc(OCc2ccccc2)c(OCc2ccccc2)c1 (stereo not given),5%,-6%,3%,0%,-3%
O=C(CNS(=O)(=O)Cc1ccccc1)NNc1ccccc1,-4%,0%,5%,16%,24%
CCOC(=O)c1csc(Br)n1,3%,-7%,0%,3%,0%
CC(=O)c1cc2c(Cl)cc(Cl)cc2oc1=O,-36%,-35%,-32%,-12%,-5%
